The source of these data is PubChem BioAssay AID504339 (National Center for Advancing Translational Sciences (NCATS), 2011).

Hit rate of the full screen: of about 390,000 compounds, about 17,000 (4.4%) were called active. Where a call stands in place of a potency, no number is given. Inconclusive results (about 8%) are left out. Calls come from the whole dose curve; as a rule, active = well fitted inhibition curve with a large enough effect; inconclusive = small, poorly fitted or top-dose-only effect; inactive = no such curve, though single readings can be large or run the other way. Many of the other results were omitted from the sample, so actives are more common in it than they were.
Potency is the fitted concentration of half-maximal effect.

In this assay the target is Lysine-specific demethylase 4A (Homo sapiens) (UniProt O75164). As to the kind of experiment: qHTS Assay for Inhibitors of JMJD2A-Tudor Domain. Note: nearly all actives have a fitted effect of over 50% in size. The settings on record: AlphaScreen JMJD2A-Tudor / H3K4me3 peptide binding; series mostly up to 114 µM. (Quantitative high-throughput screening tests each substance at several concentrations.)
Chain of Lysine-specific demethylase 4A (Homo sapiens) (O75164 whole entry, looked up, the tested form may be a part): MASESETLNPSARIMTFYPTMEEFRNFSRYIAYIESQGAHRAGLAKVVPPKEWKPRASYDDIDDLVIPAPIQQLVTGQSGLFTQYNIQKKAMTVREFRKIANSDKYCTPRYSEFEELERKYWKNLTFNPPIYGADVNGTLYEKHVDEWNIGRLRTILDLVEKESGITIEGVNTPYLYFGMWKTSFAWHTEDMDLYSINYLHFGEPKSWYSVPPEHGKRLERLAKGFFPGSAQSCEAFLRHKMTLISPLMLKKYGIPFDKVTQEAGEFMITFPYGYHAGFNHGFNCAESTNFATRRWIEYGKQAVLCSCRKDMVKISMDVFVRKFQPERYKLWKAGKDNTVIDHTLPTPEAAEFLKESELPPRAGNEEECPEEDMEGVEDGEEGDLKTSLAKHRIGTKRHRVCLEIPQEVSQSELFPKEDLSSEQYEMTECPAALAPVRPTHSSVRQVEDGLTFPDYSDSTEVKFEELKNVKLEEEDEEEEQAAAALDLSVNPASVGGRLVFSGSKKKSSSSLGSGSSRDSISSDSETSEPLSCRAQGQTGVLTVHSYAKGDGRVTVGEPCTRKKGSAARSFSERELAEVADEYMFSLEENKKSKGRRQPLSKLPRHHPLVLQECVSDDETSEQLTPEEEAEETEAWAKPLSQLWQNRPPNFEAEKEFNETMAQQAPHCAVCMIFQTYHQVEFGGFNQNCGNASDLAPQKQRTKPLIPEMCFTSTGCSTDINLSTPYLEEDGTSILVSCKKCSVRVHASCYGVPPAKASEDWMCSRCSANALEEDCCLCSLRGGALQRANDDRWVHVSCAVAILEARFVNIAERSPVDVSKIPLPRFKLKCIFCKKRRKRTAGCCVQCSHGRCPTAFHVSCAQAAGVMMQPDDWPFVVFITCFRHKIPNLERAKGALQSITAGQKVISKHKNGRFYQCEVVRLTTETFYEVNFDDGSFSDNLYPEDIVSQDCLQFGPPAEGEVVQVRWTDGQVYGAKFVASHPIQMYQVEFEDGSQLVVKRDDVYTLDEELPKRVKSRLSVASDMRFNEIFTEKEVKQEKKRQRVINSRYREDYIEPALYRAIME
As to `CCOc1ccc(N2CC(C(=O)NCc3ccccn3)CC2=O)cc1` (stereo not given), the Potency result was “inactive”.

`Cc1ccc(OCC(=O)Oc2ccccc2[N+](=O)[O-])cc1`: the Potency entry was “inactive”.

In the case of `COc1cccc(NC(=O)c2csnn2)c1`, the Potency result is “inactive”. With `COc1ccc(CCNC(=O)Cn2c(=O)cc(C(F)(F)F)c3c(C)nn(C)c32)c(OC)c1`, the Potency entry was “inactive”. Regarding `COc1ccccc1NC(=O)C(=O)c1cc(C)n(-c2ccccc2F)c1C`, the Potency result is “inactive”. For the compound `CN(C)S(=O)(=O)c1ccc(C(=O)N(Cc2cccnc2)c2nc3c(F)cc(F)cc3s2)cc1`, the Potency result is “inactive”.

As to `O=C(C1=C(O)C(=O)N(Cc2ccccc2)C1c1cccnc1)c1ccco1` (stereo not given), the Potency result is “inactive”.

Turning to `CCN(c1ccc(Cl)cc1)S(=O)(=O)c1nnc(NC(=O)c2ccco2)s1`, the Potency result is “inactive”. In the case of `COc1ccc(CC(=O)Nc2c(C(N)=O)oc3ccccc23)cc1` it was “inactive”; in that of `O=C(COc1ccccc1[N+](=O)[O-])N/N=C/c1ccc[nH]1`, “inactive”. Under `COc1cc(C2C(C(=O)c3ccc(C)o3)=C(O)C(=O)N2CCc2ccccc2)ccc1O` (stereo not given) stands 17.8 µM (active); under `CCCn1c2ccccc2c2cnn(CC(=O)N(C)c3ccccc3CC)c(=O)c21`, “inactive”. In the case of `O=C(O)CSc1nnc(-c2ccc3c(c2)OCO3)n1-c1ccccc1` it was “inactive”; in that of `CCOc1ccc(N2C(=O)/C(=C/c3ccc(C)o3)N(C)C2=S)cc1`, 35.5 µM (active). With `COc1ccccc1CNC(=O)CCCCn1c(=O)c2ccccc2n(CC(=O)Nc2cc(Cl)ccc2C)c1=O`, the Potency result was “inactive”.

Take `COc1cccc(C(=O)N(Cc2cccc(Cl)c2)Cc2ccco2)c1`: the Potency entry is “inactive”.

With `COc1ccc(CCNC(=O)c2ccc(-n3c(C)cc4c3CCCC4)cc2)cc1OC`, the Potency result was “inactive”. Under `Cc1oc(-c2ccccc2)nc1Cn1c(SCc2cccc(C(F)(F)F)c2)nc2cccnc21` stands “inactive”; under `Cc1cc(OCCCCOc2ccc(C#N)cc2)ccc1[N+](=O)[O-]`, “inactive”.

For `CCN(CC)CCNC(=O)Cn1ncc2c3ccccc3n(Cc3ccccc3C)c2c1=O`, the Potency entry is “inactive”. Under `CCS(=O)(=O)N1Cc2ccccc2CC1C(=O)Nc1ccc(OC)cc1OC` (stereo not given) stands “inactive”; under `CCCCOC(=O)/C(C#N)=C/c1ccc(-c2cccc(C(F)(F)F)c2)o1`, “inactive”; under `CSc1ccc(S(=O)(=O)NCc2ccc(Cl)cc2)cc1`, “inactive”.

Take `O=C(NCCSc1ccccc1)c1ccco1`: the Potency entry was “inactive”. `O=C(CSc1ncc(CO)n1Cc1ccc(Cl)cc1)NCc1ccc(F)cc1`: the Potency result is “inactive”. In the case of `COc1ccc(C)cc1Nc1nc2ccccc2c2nnc(C)n12`, the Potency entry was “inactive”. As to `CCn1c(C)c(C)c2cc(C(=O)NCCc3cc(OC)ccc3OC)ccc21`, the Potency is 35.5 µM (active). In the case of `O=C(CCS(=O)(=O)c1cc(Br)cc2c1N(C(=O)C1CC1)CC2)Nc1ccc(Br)cc1F`, the Potency entry is “inactive”. Under `C[C@@H](NC(=O)c1nc[nH]c1C(=O)N1CCN(C(=O)OC(C)(C)C)CC1)c1ccccc1` stands 79.4 µM (active). `Cc1cc(C)n(CC(O)COc2ccc(C(C)(C)C)cc2)n1` (stereo not given): the Potency was 79.4 µM (active).
